# The entries come from a sample that favours the strongest signals as a whole.
# Tests used:
# Test in all cases: glycan array binding signal (z-score within array); higher = stronger binding
# Details in all cases: glycan notation: IUPAC condensed, linker removed
# [1] = molecular target: Fuc(a1-2)Gal(b1-3)GlcNAc(b1-2)Man(a1-3)[Fuc(a1-2)Gal(b1-3)GlcNAc(b1-2)Man(a1-6)]Man(b1-4)GlcNAc(b1-4)GlcNAc
# Summary of the method: (§1)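 Glycan array data came from 3228 arrays in the Consortium for Functional Glycomics database, and only arrays with an available protein sequence were kept. Glycan names were put into IUPAC-condensed notation, and columns mapping to the same glycan were averaged. The binding signal is a within-array Z-score, averaged across arrays of one protein sequence run at different concentrations or buffers and across linkers. A negative Z-score can be read as non-binding.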
# [2] = molecular target: Fuc(a1-2)Gal(b1-3)GlcNAc(b1-3)Gal(b1-4)Glc
# Summary of the method: as §1
# [3] = molecular target: Fuc(a1-2)Gal(b1-4)GlcNAc(b1-2)Man(a1-3)[Fuc(a1-2)Gal(b1-4)GlcNAc(b1-2)Man(a1-6)]Man(b1-4)GlcNAc(b1-4)[Fuc(a1-6)]GlcNAc
# Summary of the method: as §1
# [4] = molecular target: Fuc(a1-2)Gal(b1-4)GlcNAc(b1-3)[Fuc(a1-2)Gal(b1-4)GlcNAc(b1-6)]GalNAc
# Summary of the method: as §1
# [5] = molecular target: Fuc(a1-2)[Gal(a1-3)]Gal(b1-4)GlcNAc
# Summary of the method: as §1
# [6] = molecular target: Fuc(a1-2)[Gal(a1-3)]Gal(b1-4)GlcNAc(b1-6)GalNAc
# Summary of the method: as §1
# [7] = molecular target: Fuc(a1-2)[GalNAc(a1-3)]Gal(b1-3)GlcNAc(b1-3)GalNAc
# Summary of the method: as §1
# [8] = molecular target: Fuc(a1-2)[GalNAc(a1-3)]Gal(b1-4)GlcNAc(b1-3)GalNAc
# Summary of the method: as §1
# [9] = molecular target: Fuc(a1-3)[Gal(b1-4)]GlcNAc(b1-3)Gal(b1-4)[Fuc(a1-3)]GlcNAc(b1-3)Gal(b1-4)[Fuc(a1-3)]GlcNAc
# Summary of the method: as §1
# [10] = molecular target: Fuc(a1-3)[Gal(b1-4)]GlcNAc(b1-6)GalNAc
# Summary of the method: as §1
# [11] = molecular target: Fuc(a1-3)[Gal(b1-4)]GlcNAc(b1-6)[Gal(b1-3)GlcNAc(b1-3)]Gal(b1-4)Glc
# Summary of the method: as §1
# [12] = molecular target: Fuc(a1-4)GlcNAc
# Summary of the method: as §1
# [13] = molecular target: Gal(a1-3)Gal(b1-3)GlcNAc(b1-2)Man
# Summary of the method: as §1
# [14] = molecular target: Gal(a1-3)Gal(b1-4)GlcNAc(b1-6)GalNAc
# Summary of the method: as §1
# [15] = molecular target: Gal(b1-3)GalNAc(b1-4)Gal(b1-4)Glc
# Summary of the method: as §1
# [16] = molecular target: Gal(b1-3)GlcNAc(b1-3)Gal(b1-4)GlcNAc
# Summary of the method: as §1
# [17] = molecular target: Gal(b1-3)GlcNAc(b1-3)Gal(b1-4)GlcNAc(b1-6)[Gal(b1-3)GlcNAc(b1-3)]Gal(b1-4)Glc
# Summary of the method: as §1
# [18] = molecular target: Gal(b1-3)GlcNAc(b1-6)[Gal(b1-3)]GalNAc
# Summary of the method: as §1
# [19] = molecular target: Gal(b1-3)[Fuc(a1-4)]GlcNAc(b1-2)Man(a1-3)[Gal(b1-3)[Fuc(a1-4)]GlcNAc(b1-2)Man(a1-6)]Man(b1-4)GlcNAc(b1-4)[Fuc(a1-6)]GlcNAc
# Summary of the method: as §1
# [20] = molecular target: Gal(b1-3)[Fuc(a1-4)]GlcNAc(b1-3)Gal(b1-4)[Fuc(a1-3)]GlcNAc
# Summary of the method: as §1
# [21] = molecular target: Gal(b1-3)[Fuc(a1-4)]GlcNAc(b1-6)GalNAc
# Summary of the method: as §1
# [22] = molecular target: Gal(b1-4)GlcNAc(b1-2)Man(a1-3)[Gal(b1-4)GlcNAc(b1-2)Man(a1-6)]Man(b1-4)GlcNAc(b1-4)[Fuc(a1-6)]GlcNAc
# Summary of the method: as §1
# [23] = molecular target: Gal(b1-4)GlcNAc(b1-2)[Gal(b1-4)GlcNAc(b1-4)]Man(a1-3)[GlcNAc(b1-4)][Gal(b1-4)GlcNAc(b1-2)[Gal(b1-4)GlcNAc(b1-6)]Man(a1-6)]Man(b1-4)GlcNAc(b1-4)GlcNAc
# Summary of the method: as §1
# [24] = molecular target: Gal(b1-4)GlcNAc(b1-3)Gal(b1-4)GlcNAc(b1-3)Gal(b1-4)GlcNAc(b1-2)Man(a1-3)[Gal(b1-4)GlcNAc(b1-3)Gal(b1-4)GlcNAc(b1-3)Gal(b1-4)GlcNAc(b1-2)Man(a1-6)]Man(b1-4)GlcNAc(b1-4)[Fuc(a1-6)]GlcNAc
# Summary of the method: as §1
# [25] = molecular target: Gal(b1-4)GlcNAc(b1-3)Gal(b1-4)GlcNAc(b1-3)[Gal(b1-4)GlcNAc(b1-3)Gal(b1-4)GlcNAc(b1-6)]GalNAc
# Summary of the method: as §1
# [26] = molecular target: Gal(b1-4)GlcNAc(b1-3)Gal(b1-4)GlcNAc(b1-6)[Gal(b1-3)]GalNAc
# Summary of the method: as §1
# [27] = molecular target: Gal3S(b1-3)GalNAc
# Summary of the method: as §1
# [28] = molecular target: Gal3S6S(b1-4)GlcNAc6S
# Summary of the method: as §1
# [29] = molecular target: Gal6S(b1-3)GlcNAc
# Summary of the method: as §1
# [30] = molecular target: Gal6S(b1-4)Glc
# Summary of the method: as §1
# [31] = molecular target: GalNAc(b1-3)Gal(a1-4)Gal(b1-4)GlcNAc(b1-3)Gal(b1-4)Glc
# Summary of the method: as §1
# [32] = molecular target: GalNAc(b1-4)GlcNAc
# Summary of the method: as §1
# [33] = molecular target: GalNAc4S6S(b1-4)GlcNAc
# Summary of the method: as §1
# [34] = molecular target: GlcNAc(a1-4)Gal(b1-4)GlcNAc(b1-3)Gal(b1-4)[Fuc(a1-3)]GlcNAc(b1-3)Gal(b1-4)[Fuc(a1-3)]GlcNAc
# Summary of the method: as §1
# [35] = molecular target: GlcNAc(b1-3)Gal(b1-4)GlcNAc(b1-6)[Gal(b1-3)]GalNAc
# Summary of the method: as §1
# [36] = molecular target: GlcNAc(b1-6)GalNAc
# Summary of the method: as §1
# [37] = molecular target: Kdn(a2-6)Gal(b1-4)GlcNAc
# Summary of the method: as §1
# [38] = molecular target: Man(a1-2)Man(a1-2)Man(a1-6)[Man(a1-3)]Man
# Summary of the method: as §1
# [39] = molecular target: Man(a1-3)[Man(a1-6)]Man(b1-4)GlcNAc(b1-4)[Fuc(a1-6)]GlcNAc
# Summary of the method: as §1
# [40] = molecular target: Neu5Ac(a2-3)Gal(b1-3)GalNAc(b1-4)[Neu5Ac(a2-3)]Gal(b1-4)Glc
# Summary of the method: as §1
# [41] = molecular target: Neu5Ac(a2-3)Gal(b1-3)]Neu5Ac(a2-3)Gal(b1-4)]GlcNAc
# Summary of the method: as §1
# [42] = molecular target: Neu5Ac(a2-3)Gal(b1-4)GlcNAc(b1-2)Man(a1-3)[Neu5Ac(a2-3)Gal(b1-4)GlcNAc(b1-2)Man(a1-6)]Man(b1-4)GlcNAc(b1-4)GlcNAc
# Summary of the method: as §1
# [43] = molecular target: Neu5Ac(a2-3)Gal(b1-4)GlcNAc(b1-3)Gal(b1-4)GlcNAc(b1-6)[Gal(b1-3)]GalNAc
# Summary of the method: as §1
# [44] = molecular target: Neu5Ac(a2-3)Gal(b1-4)GlcNAc(b1-3)Gal(b1-4)[Fuc(a1-3)]GlcNAc
# Summary of the method: as §1
# [45] = molecular target: Neu5Ac(a2-3)Gal(b1-4)GlcNAc(b1-6)[Gal(b1-3)]GalNAc
# Summary of the method: as §1
# [46] = molecular target: Neu5Ac(a2-3)Gal(b1-4)[Fuc(a1-3)]GlcNAc(b1-3)GalNAc
# Summary of the method: as §1
# [47] = molecular target: Neu5Ac(a2-3)GalNAc
# Summary of the method: as §1
# [48] = molecular target: Neu5Ac(a2-6)Gal(b1-4)GlcNAc(b1-2)Man(a1-6)[GlcNAc(b1-2)Man(a1-3)]Man(b1-4)GlcNAc(b1-4)GlcNAc
# Summary of the method: as §1
# [49] = molecular target: Neu5Ac(a2-6)Gal(b1-4)GlcNAc(b1-2)[Neu5Ac(a2-6)Gal(b1-4)GlcNAc(b1-4)]Man(a1-3)[GlcNAc(b1-4)][Neu5Ac(a2-6)Gal(b1-4)GlcNAc(b1-4)Man(a1-6)]Man(b1-4)GlcNAc(b1-4)GlcNAc
# Summary of the method: as §1
# [50] = molecular target: Neu5Ac(a2-6)Gal(b1-4)GlcNAc(b1-3)Gal(b1-4)GlcNAc(b1-6)[Gal(b1-3)]GalNAc
# Summary of the method: as §1
# [51] = molecular target: Neu5Ac(a2-6)Gal(b1-4)GlcNAc(b1-3)[Neu5Ac(a2-6)Gal(b1-4)GlcNAc(b1-6)]GalNAc
# Summary of the method: as §1
# [52] = molecular target: Neu5Ac(a2-6)Gal(b1-4)GlcNAc(b1-6)[Gal(b1-3)]GalNAc
# Summary of the method: as §1
# [53] = molecular target: Neu5Ac(a2-8)Neu5Ac(a2-3)Gal(b1-3)GalNAc(b1-4)[Neu5Ac(a2-3)]Gal(b1-4)Glc
# Summary of the method: as §1
binder,measurement,setting,value
Aap arpt (Staphylococcus epidermidis) (protein) NNEAPQMSSTLQAEEGSNAEAPQSEPTKAEEGGNAEAAQSEPTKAEEGGNAEAPQSEPTKAEEGGNAEAAQSEPTKTEEGSNVKAAQSEPTKAEEGSNAEAPQSEPTKTEEGSNAKAAQSEPTKAEEGGNAEAAQSEPTKTEEGSNAEAPQSEPTKAEEGGYAEAPQSEPTKTEEGGNAEAPNVPTIKA,glycan array binding signal (z-score),[1],1.6
same,glycan array binding signal (z-score),[2],0.811
same,glycan array binding signal (z-score),[3],-0.547
same,glycan array binding signal (z-score),[4],-1.34
same,glycan array binding signal (z-score),[5],0.036
same,glycan array binding signal (z-score),[6],-0.475
same,glycan array binding signal (z-score),[7],-0.103
same,glycan array binding signal (z-score),[8],-0.617
same,glycan array binding signal (z-score),[9],0.278
same,glycan array binding signal (z-score),[10],0.096
same,glycan array binding signal (z-score),[11],-0.249
same,glycan array binding signal (z-score),[12],0.688
same,glycan array binding signal (z-score),[13],-0.261
same,glycan array binding signal (z-score),[14],3.25
same,glycan array binding signal (z-score),[15],0.305
same,glycan array binding signal (z-score),[16],-1.2
same,glycan array binding signal (z-score),[17],0.709
same,glycan array binding signal (z-score),[18],0.662
same,glycan array binding signal (z-score),[19],2.23
same,glycan array binding signal (z-score),[20],-1.72
same,glycan array binding signal (z-score),[21],-0.35
same,glycan array binding signal (z-score),[22],0.746
same,glycan array binding signal (z-score),[23],-1.6
same,glycan array binding signal (z-score),[24],2.73
same,glycan array binding signal (z-score),[25],2.68
same,glycan array binding signal (z-score),[26],2.97
same,glycan array binding signal (z-score),[27],0.361
same,glycan array binding signal (z-score),[28],1.02
same,glycan array binding signal (z-score),[29],-1.93
same,glycan array binding signal (z-score),[30],-0.15
same,glycan array binding signal (z-score),[31],-0.809
same,glycan array binding signal (z-score),[32],-0.143
same,glycan array binding signal (z-score),[33],1.06
same,glycan array binding signal (z-score),[34],2.41
same,glycan array binding signal (z-score),[35],-0.695
same,glycan array binding signal (z-score),[36],3.2
same,glycan array binding signal (z-score),[37],2.33
same,glycan array binding signal (z-score),[38],-0.012
same,glycan array binding signal (z-score),[39],1.13
same,glycan array binding signal (z-score),[40],-1.39
same,glycan array binding signal (z-score),[41],2.21
same,glycan array binding signal (z-score),[42],3
same,glycan array binding signal (z-score),[43],-0.491
same,glycan array binding signal (z-score),[44],-0.571
same,glycan array binding signal (z-score),[45],0.944
same,glycan array binding signal (z-score),[46],0.511
same,glycan array binding signal (z-score),[47],-0.745
same,glycan array binding signal (z-score),[48],2.64
same,glycan array binding signal (z-score),[49],-0.548
same,glycan array binding signal (z-score),[50],0.045
same,glycan array binding signal (z-score),[51],-1.09
same,glycan array binding signal (z-score),[52],0.173
same,glycan array binding signal (z-score),[53],-1.08
